# Experimental data as given in PubChem BioAssay (NCI).
# The panel holds about 79,000 compounds, 15% with a hit somewhere; the sample as a whole holds those more often. The source made the active and inactive calls. No stated cut-off is given here; in the data, active means growth inhibition above about 70%; inactive means the rest.
# Assay: NCI Yeast Anticancer Drug Screen. Data for the rad50 strain (AID 155);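 further: 0% = growth of vehicle-only cultures of the same strain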
# Details: S. cerevisiae rad50 strain growth inhibition; at 50.0 µM; stronger effect = higher value
# Procedure, shortened: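 Genetically altered yeast (DNA repair pathway); compound treatment; growth inhibition vs vehicle ctrl.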
row,Structure (SMILES),growth inhibition
1,N#C/C(=C\c1ccco1)C(N)=O,-11% (inactive)
2,COCCCNC(=O)c1nc2ccccc2c(=O)n1NC(=O)Cc1ccccc1,-14.1% (inactive)
3,COc1ccc(CCN2CCc3c(C)c(C#N)c4nc5ccccc5n4c32)cc1OC,5.75% (inactive)
4,COc1cc2c(c(O)c1C)C(=O)CC(c1ccccc1)O2 (configuration not stated),15.4% (inactive)
5,CC(C)=CC(=O)OC1C2C(C)C(=O)OC2C(O)C(C)C2C=CC(=O)C21C (configuration not stated),3.15% (inactive)
6,NC(=O)NNCc1ccccc1,-9.35% (inactive)
7,O=C1CCC(CC2CCCCC2)CC1,-6.7% (inactive)
8,CC(C)Nc1ccc(O)cc1,-21.1% (inactive)
9,NC(=O)CC(N)C(=O)NC(Cc1ccccc1)C(=O)NC(Cc1ccccc1)NC(=O)C(Cc1c[nH]c2ccccc12)C(=O)O (configuration not stated),-18.6% (inactive)
10,CCOC(=O)c1nc2ccc(C(F)(F)F)cc2nc1Nc1ccc(Cl)c(Cl)c1,-22.1% (inactive)
11,Cc1ncc(CSc2ccccc2N)c(CO)c1O,-10.8% (inactive)
12,CCOC(=O)C(C(=O)OCC)C(C(=O)OCC)C(=O)OCC,-22.7% (inactive)
13,OCC=C1CCCCCC1,4.9% (inactive)
14,CSC(=S)c1ccc(NSc2ccccc2[N+](=O)[O-])cc1,7.6% (inactive)
15,COc1ccc(CCNC(=O)Cc2cc(OCc3ccccc3)c(OC)cc2[N+](=O)[O-])cc1OC,36.1% (inactive)
16,O=C(O)c1c(Br)c(Br)c(Br)c(Br)c1C(=O)Nc1ccc(Br)cc1,2.25% (inactive)
17,O=C1OC(C(O)C(O)C(O)CO)C(O)C1O (configuration not stated),-9.65% (inactive)
